Assay outcomes (PubChem)
Only some compounds are listed: those with a hit (about 2.3% of all), similar ones and a draw of the others.
CHO-K1 Ca ag: counter-screen for M1 agonists: effect in parental CHO-K1 cells. Fluo-8 calcium fluorescence; scaled to maximal ATP response, vehicle zero. activation, % at 3 µM. 360,000 compounds, 0.48% hits; in the data active = activation above about 15%;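 note: untransfected CHO-K1 host cells lacking M1 receptor as counterscreen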
CHRM1 antagonist: human CHRM1 antagonism. P11229. CHO-K1 hM1, Fluo-8 calcium fluorescence, ACh EC80 antagonist. inhibition, % at 3 µM. 360,000 compounds, 1.3% hits. AID 588852;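 active = percent inhibition above its own plate's cutoff, namely the mean of that plate's compound wells plus 3 SD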;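 note: peak over basal fluorescence ratio during 140 s after agonist addition; 0% = ACh EC80 plus DMSO and 100% = DMSO alone without agonist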
Target sequence (P11229 whole entry, looked up): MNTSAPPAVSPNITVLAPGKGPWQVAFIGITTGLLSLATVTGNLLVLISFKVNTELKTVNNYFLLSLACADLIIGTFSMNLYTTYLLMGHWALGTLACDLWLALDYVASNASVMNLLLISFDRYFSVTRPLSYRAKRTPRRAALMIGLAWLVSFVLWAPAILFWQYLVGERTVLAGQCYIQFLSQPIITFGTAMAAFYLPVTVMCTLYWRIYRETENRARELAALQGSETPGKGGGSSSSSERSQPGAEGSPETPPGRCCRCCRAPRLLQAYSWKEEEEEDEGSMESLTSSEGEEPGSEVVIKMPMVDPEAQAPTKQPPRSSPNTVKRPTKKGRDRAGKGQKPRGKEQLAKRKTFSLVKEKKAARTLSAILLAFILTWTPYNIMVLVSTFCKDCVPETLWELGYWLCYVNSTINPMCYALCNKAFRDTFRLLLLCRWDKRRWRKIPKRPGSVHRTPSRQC
CHRM1 PAM: positive allosteric modulators of human M1 muscarinic receptor; P11229; CHO-K1 hM1, Fluo-8 calcium fluorescence, ACh EC20; 0% = ACh EC20, 100% = maximal ACh; activation, % at 3 µM; 360,000 compounds, 0.088% hits; in the data active = activation above about 19%, passing the limit was not always enough
M1 ag: agonists of human M1 muscarinic receptor. 360,000 compounds, 0.33% hits. CHO-K1 hM1, Fluo-8 calcium fluorescence, agonist mode; 0% DMSO, 100% acetylcholine EC100. activation, % at 3 µM;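 active = activation above the run's mean compound activation plus 3 SD, cut at about 16% in these data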;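 note: peak over basal fluorescence ratio within a 140 s kinetic read after compound addition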
CHO-K1 Ca antag: counter-screen for M1 antagonists: effect in parental CHO-K1 cells | 360,000 compounds, 0.6% hits | inhibition, % at 3 µM | ATP-induced calcium, Fluo-8 fluorescence;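 active = inhibition above a per-plate cutoff, the plate's mean sample inhibition plus 3 SD, cut at about 24% in these data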;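 note: 0% = DMSO plus EC80 ATP and 100% = DMSO alone without ATP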
M1 PAM parental: nonselective activator or artifact in parental CHO-K1 calcium assay. ATP EC20, Fluo-8 calcium fluorescence; 0% at ATP EC20, 100% at ATP max. activation, % at 3 µM. 360,000 compounds, 0.02% hits;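 active = activation above the run cutoff, the mean activation of all test compounds plus 3 SD, cut at about 40% in these data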;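 note: peak over basal fluorescence ratio in a 140 s read after ATP addition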
* = called active by the depositor; . = no result given.

SMILES	CHO-K1 Ca ag	CHRM1 antagonist	CHRM1 PAM	M1 ag	CHO-K1 Ca antag	M1 PAM parental
N#Cc1ccccc1CSc1nc2ccc(NC(=O)c3ccccc3C(=O)O)cc2s1	3	3	3	-13	31*	-12
O=C(Nc1cccc(S(=O)(=O)N2CCCCC2)c1)c1ccc2c(=O)n3c(nc2c1)CCCCC3	10	43*	-25	1	-6	8
C=CCC[C@@H](CCCCC)OC(=O)/C=C/[C@H](O)[C@@H](O)C[C@@H](O)CC=C	2	.	.	.	-20	0
Cc1cccc(C)c1C(=NCCCN(C)C)c1ccccc1	1	79*	-27	-8	-8	22
Cc1ccccc1Nc1nnc(SCc2cc([N+](=O)[O-])cc3c2OCOC3)s1	3	41*	-22	-8	3	7
CCCCNc1c([N+](=O)[O-])c(=O)n(C)c2ccccc12	1	7	-2	-4	-15	26
CCn1ncc(CN2CCCC(C(=O)Nc3cccc(-c4cc5ccccc5[nH]4)c3)C2)c1C (stereo not drawn)	1	25*	-9	-2	7	-14
COc1cccc(CNc2nc(NCC3CC3)nc3ccsc23)c1OC	4	35	-27	-4	5	-13
CNc1ccc(Cl)cc1S(=O)(=O)c1ccccc1[N+](=O)[O-]	-1	-13	14	-5	-2	20
CCN(CC(=O)NCc1ccncc1)S(=O)(=O)c1ccccc1	0	-9	6	-4	-9	19
O=C(c1ccc2nc[nH]c2c1)N1CCN(c2ncc(C(F)(F)F)cc2Cl)CC1	2	1	26*	11	-1	-13
COc1ccc(CCNC(=O)Nc2cccc([N+](=O)[O-])c2)cc1	15*	7	-9	4	-11	1
CCOC(=O)C1CCCN(C2=NC(=O)/C(=C/c3ccc(N(C)C)cc3)S2)C1 (stereo not drawn)	7	2	-2	24*	-6	1
Cc1ccsc1C1C2=C(CCCC2=O)Nc2ncnn21 (stereo not drawn)	0	9	-10	-1	31*	-4
O=S(=O)(NCc1ccco1)c1ccc(Cl)nc1	0	10	1	-3	9	-9
Cc1ccc2c(c1)nnn2C1CCN(S(C)(=O)=O)CC1	0	2	9	0	24*	-6
Cc1ccc(-n2cc(C(C)(C)C)[nH]c2=S)cc1	0	27	-8	-4	26*	-5
Cn1c(=O)c(C(=O)NNC(=O)c2ccccc2Br)c(O)c2ccccc21	0	1	2	-3	-6	-2
OC[C@@H]1CN(Cc2ccc(-c3ccccc3)cc2)C[C@H](n2cnc3c(NC4CCC4)ncnc32)O1	11	34*	-16	1	23	-11
Fc1ccccc1CN1CCCCCCC1	0	5	-5	-12	-16	2
Cc1ccc(S(=O)(=O)N2CCN(c3cc4c(cc3[N+](=O)[O-])n(C)c(=O)n4C)CC2)cc1	8	52*	-22	0	-2	5
Cc1ccc(S(=O)(=O)n2cnc3cc([N+](=O)[O-])ccc32)cc1C	1	-4	5	-5	-7	20
COC(=O)c1ccn(CSc2c(F)c(F)cc(F)c2F)n1	0	-12	13	-4	-11	13
COc1ccc(CCNC(=O)c2ccc(CS(=O)(=O)Cc3ccc(C)cc3)o2)cc1OC	15*	3	-6	2	-8	9
O=C(Nc1ccc2c(c1)C(=O)OC2)c1ccc(F)cc1F	1	-14	11	-4	-5	18
SMILES	CHO-K1 Ca ag	CHRM1 antagonist	CHRM1 PAM	M1 ag	CHO-K1 Ca antag	M1 PAM parental
Cc1cc(C)c(NS(=O)(=O)c2ccc3c(c2)n(C)c(=O)n3C)c(C)c1	0	-11	2	-1	-17	5
Cc1ccc(NC(=O)CSCC(=O)N(C)Cc2c(F)cccc2Cl)cc1	7	-9	2	0	-11	20
CN(C)S(=O)(=O)c1cccc(COC(=O)c2cnccn2)c1	1	-23	15	-7	-14	17
CCOC(=O)N1CCC(NCCNC(=O)c2ccc(F)cc2)CC1	0	68*	-33	63*	-21	17
C=CCNC(=S)NNC(=O)c1cccn(Cc2ccc(Cl)cc2)c1=O	0	-4	14	-6	9	0
C=CCn1c(C)cc(C(=O)COc2ccc(C)nc2[N+](=O)[O-])c1C	17*	2	-5	-1	9	-2
Cc1ccc(-c2c(C(=O)N/N=C/c3ccoc3)nnn2-c2nonc2N)cc1	0	-9	12	4	-6	-22
CCCCn1c(=O)nc2n(-c3ccc(C)cc3)c3ccccc3cc-2c1=O	0	3	-2	-4	-4	11
CC(OC(=O)c1cccc(O)c1)C(=O)N(C)Cc1ccccc1 (stereo not drawn)	1	-18	11	-5	-4	-6
COc1ccc(N2C(=O)CC(N(CCc3ccccc3)C(=O)/C=C/C(=O)O)C2=O)cc1 (stereo not drawn)	0	3	3	-8	-15	2
CNC(=O)/C(C#N)=C\c1cc(C)n(-c2ccc(N3CCOCC3)cc2)c1C	3	5	-14	-4	31*	-15
COc1ccc(-c2c3c([nH]c(=S)c2C#N)CCC3)cc1	-1	-17	13	5	26*	-4
CCOC(=O)C1(Cc2ccc(Cl)cc2)CCN(C(C)Cc2ccc(O)c(OC)c2)CC1 (stereo not drawn)	9	39*	-17	-5	19	0
CNC(=O)/C(C#N)=C/c1ccc(-c2ccccc2[N+](=O)[O-])o1	0	1	6	-6	27*	-18
CCCCC(CC)C(=O)Nc1ncc([N+](=O)[O-])s1 (stereo not drawn)	8	49*	-23	-3	26*	-3
Nc1cccc2c1C(=O)N(C(=O)c1cccc(S(=O)(=O)N3CCCCCC3)c1)C2=O	0	-22	5	-1	28*	-6
CN1CC(c2ccc(C#N)cc2)C2(COc3ccccc3C2=O)C12C(=O)Nc1ccccc12 (stereo not drawn)	1	-4	-2	-7	-5	20
CCCn1c(-c2ccc(F)cc2)n[nH]c1=S	0	0	3	-6	2	-4
Cn1c(=O)[nH]c(=O)c2c1nc(NCc1ccccc1)n2CCCc1ccccc1	-1	10	-11	0	26*	-10
O=C(CCC1CCCN(Cc2ccc3c(c2)CCO3)C1)NCc1ccc(F)c(F)c1 (stereo not drawn)	0	33*	-30	-12	12	-6
CCCCCC(=O)NC(=S)Nc1ccc(N2CCCCC2)c(Cl)c1	0	-12	8	0	9	-7
